Results on 28 compounds are retold here after PubChem BioAssay (NCATS).

Results filed as inconclusive are left out. A call without a number means that no potency is given here. Unmarked numbers belong to inactive results. The source made the active and inactive calls. Calls follow the shape of the dose curve; as a rule, active = well fitted inhibition curve with a large enough effect; inconclusive = small, poorly fitted or top-dose-only effect; inactive = flat fitted curve, though single readings scatter.

For the test, the system named is CRL-7250. The experiment in a line: qHTS assay to identify novel small-molecules to repurpose for Merkel cell carcinoma treatment (AID 1296009). Also: nearly all actives have a fitted effect of over 60% in size. The following applies: MCC and control cell lines, CellTiter-Glo viability, 72 h; series mostly up to 92 µM. The procedure, abridged: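 Cell viability measured by CellTiter-Glo following 72 hr compound treatment at 37 degree celsius, with NPC and MIPE libraries tested in 8- and 11-point concentration series.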
(In general: Quantitative high-throughput screening tests each substance at several concentrations.)

Turning to `CC(C)(O)C1=CCC23COC(C2)C(O)(C(=O)O)CCC13` (stereo not drawn), the Potency result was “inactive”.

As for `COc1cc(/C=C/C(=O)O[C@H]2[C@@H]3C=CO[C@@H](O[C@@H]4O[C@H](CO)[C@@H](O)[C@H](O)[C@H]4O)[C@@H]3[C@@]3(CO)O[C@@H]23)ccc1O`, the Potency result is “inactive”.

Turning to `COc1ccc(OC)c(C2C(C#N)=C(N)Oc3n[nH]c(-c4ccc5ccccc5c4)c32)c1` (stereo not drawn), the Potency entry is “inactive”.

In the case of `COc1ccc(CCC(=O)O)c(O[C@@H]2O[C@H](CO)[C@@H](O)[C@H](O)[C@H]2O)c1`, the Potency entry was “inactive”.

With `CC(=O)OC(C)(C)/C=C/C(=O)[C@](C)(O)C1[C@H](O)C[C@@]2(C)[C@@H]3CC=C4[C@@H](C[C@H](O[C@@H]5O[C@H](CO)[C@@H](O)[C@H](O)[C@H]5O)C(=O)C4(C)C)[C@]3(C)C(=O)C[C@]12C` (stereo partly drawn), the Potency entry is “inactive”.

As for `O=C(/C=C/c1ccc(O)cc1)OCC1OC(O)C(OC2OC(CO)C(O)C(O)C2O)C(O)C1O` (stereo not drawn), the Potency result was “inactive”.

On to `C[C@@H]1O[C@@H](O[C@H]2[C@H](OC(=O)[C@]34CCC(C)(C)C[C@H]3C3=CCC5[C@@]6(C)C[C@@H](O)[C@@H](O[C@@H]7O[C@H](CO)[C@@H](O)[C@H](O)[C@H]7O)[C@@](C)(CO)C6[C@H](O)C[C@@]5(C)[C@]3(C)CC4)OC[C@H](O)[C@@H]2O)[C@H](O)[C@H](O[C@@H]2OC[C@](O)(CO)[C@H]2O)[C@H]1O[C@@H]1OC[C@@H](O)[C@H](O[C@H]2O[C@H](C)[C@@H](O)[C@H](O)[C@@H]2O)[C@H]1O` (stereo partly drawn), for which the outcome is “inactive [at 9.27 µM]”.

As to `CCOC(=O)CSc1nc2c(sc3ccccc32)c(=O)n1CCCN1CCCC1`, the Potency result was “inactive”.

`CC1(C(=O)O)CCCC2(C)C3CCC4CC3(CCC12)CC4C(=O)O` (stereo not drawn): the Potency entry was “inactive”.

Regarding `CC(C)(CO)c1cc2cc(NC(=O)C3(c4ccc5c(c4)OC(F)(F)O5)CC3)c(F)cc2n1CC(O)CO` (stereo not drawn), the Potency result was “inactive”.

On to `Cc1ncc([N+](=O)[O-])n1CC(O)CN1CCOCC1` (stereo not drawn), for which the Potency result is “inactive”.

Take `Cc1occc(=O)c1O[C@@H]1O[C@H](COC(=O)CC(C)(O)CC(=O)O)[C@@H](O)[C@H](O)[C@H]1O` (stereo partly drawn): the Potency entry is “inactive”.

Take `C[C@H]1O[C@@H](O[C@H]2CC[C@@]3(C)C(CC[C@]4(C)C3CC=C3C5CC(C)(C)CC[C@]5(C(=O)O)CC[C@]34C(=O)O)C2(C)C)[C@H](O)[C@@H](O)[C@@H]1O` (stereo partly drawn): the Potency result is “inactive”.

`OC[C@H]1O[C@@H](Oc2ccccc2)[C@H](O)[C@@H](O)[C@@H]1O`: the Potency entry was “inactive”.

In the case of `C=C(C(=O)O)C1CC2=C(C)CCCC2(C)C[C@@H]1O` (stereo partly drawn), the Potency result is “inactive”.

In the case of `C[C@]1(OC(=O)/C=C/c2ccccc2)C[C@H](O)[C@]2(O)C=CO[C@@H](O[C@@H]3O[C@H](CO)[C@@H](O)[C@H](O)[C@H]3O)C12` (stereo partly drawn), the Potency entry is “inactive”.

For `C=C1C(O)CCC2(C)CC3(OC)OC(=O)C(C)=C3CC12` (stereo not drawn), the Potency entry was “inactive”.

On to `CC1(O)CCC2C(C(=O)O)=COC(OC3OC(CO)C(O)C(O)C3OC(=O)/C=C/c3ccc(O)cc3)C21` (stereo not drawn), for which the Potency entry was “inactive”.

In the case of `CC12CCC(=O)C=C1C(O)CC1C2C(O)CC2(C)C1CC[C@]2(O)C(=O)CO` (stereo partly drawn), the outcome is “inactive [at 9.27 µM]”.

For the compound `CC1(C)CC[C@]2(C(=O)O)CC[C@]3(C)C(=CCC4[C@@]5(C)CC[C@H](O[C@H]6O[C@H](C(=O)O)[C@@H](O)[C@H](O[C@@H]7O[C@H](CO)[C@H](O)[C@H](O)[C@H]7O)[C@H]6O)C(C)(C)C5CC[C@]43C)[C@@H]2C1` (stereo partly drawn), the outcome is “inactive [at 9.27 µM]”.

With `COc1ccc(-c2nc(-c3ccc(-c4cccc(Cl)c4)o3)[nH]c2-c2ccc(OC)cc2)cc1`, the Potency entry was “inactive”.

As for `COc1cc(OC)cc(C(=O)Nc2ccc(Cl)c(-c3nc4ccc(N(C)C)cc4[nH]3)c2)c1`, the Potency entry is “inactive”.

Consider `C=C1CC[C@@H]2[C@](C)(CO[C@@H]3O[C@H](CO)[C@@H](O)[C@H](O)[C@H]3O)CCC[C@@]2(C)[C@@H]1CCC1=CCOC1=O`, for which the Potency result was “inactive”.

`O=c1c2cccnc2n(-c2cccc([N+](=O)[O-])c2)c(=O)n1Cc1ccncc1`: the Potency result is “inactive”.

`COC(=O)C1=COC(O[C@@H]2O[C@H](COC(=O)/C=C/c3ccc(O)cc3)[C@@H](O)[C@H](O)[C@H]2O)C2C(CO)=CCC12` (stereo partly drawn): the Potency entry was “inactive”.

Regarding `C/C=C(\C)C(=O)OC1C2(O)CC3=C4CC(=O)OC(c5ccoc5)C4(C)CCC3C(C)(C2=O)C(C(OC(C)=O)C(=O)OC)C1(C)C` (stereo not drawn), the Potency entry is “inactive”.

For the compound `COc1cc(C[C@H]2COC(=O)[C@@H]2Cc2ccc(O)c(OC)c2)ccc1O`, the Potency entry was “inactive”.

On to `Cc1ccc(Cc2c(C)nc3nc(SCC(=O)NCCN4CCNCC4)nn3c2C)cc1`, for which the Potency entry was “inactive”.
